Experimental data published in PubChem BioAssay (NCI).
Compounds without any hit were thinned out: in the full panel of roughly 79,000, 15% have a hit. Activity calls are given as the source filed them. Cut-off read from the data, not from the text of the source: active = growth inhibition above about 70%; inactive = the rest. Where a SMILES comes first, the peptide text is derived from it.

How the values were obtained:
[1] = NCI Yeast Anticancer Drug Screen. Data for the rad50 strain (AID 155);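 note: 0% = growth of vehicle-only cultures of the same strain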; conditions: S. cerevisiae rad50 strain growth inhibition; at 50.0 µM; stronger effect = higher value
Summary of the method: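 Vehicle-treated cultures provide the reference for the growth inhibition reported for compound-exposed, repair-deficient yeast.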

[2] = NCI Yeast Anticancer Drug Screen. Data for the mec2-1 strain (AID 157); conditions: S. cerevisiae mec2-1 strain, at 50.0 µM, stronger effect = higher value
Summary of the method: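 Test agents were screened against the mec2-1 yeast strain, with defined DNA repair or cell cycle alteration. Growth was scored as inhibition against vehicle-only controls.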

[3] = NCI Yeast Anticancer Drug Screen. Data for the sgs1 mgt1 strain (AID 161);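 note: 0% = growth of cultures given vehicle only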; conditions: S. cerevisiae sgs1 mgt1 strain, at 50.0 µM, stronger effect = higher value
Summary of the method: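 Genetically altered yeast, compound exposure, growth inhibition relative to vehicle.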

[4] = NCI Yeast Anticancer Drug Screen. Data for the cln2 rad14 strain (AID 165);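 note: 0% = growth equal to vehicle treated cultures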; conditions: S. cerevisiae cln2 rad14 strain, at 50.0 µM, stronger effect = higher value
Summary of the method: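 Growth of compound-exposed yeast (cln2 rad14 genotype) measured and expressed as inhibition relative to vehicle.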

[5] = NCI Yeast Anticancer Drug Screen. Data for the bub3 strain (AID 167); conditions: S. cerevisiae bub3 mutant strain, at 50.0 µM, stronger effect = higher value
Summary of the method: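 Mutant yeast screening strain plus compound; vehicle-treated cultures serve as the 0% inhibition reference.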

[6] = NCI Yeast Anticancer Drug Screen. Data for the mlh1 rad18 strain (AID 175); conditions: S. cerevisiae mlh1 rad18 strain growth inhibition; at 50.0 µM; stronger effect = higher value
Summary of the method: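 In this whole-cell yeast screen, a strain with altered DNA damage repair is challenged with compound, and its growth is measured against matched vehicle-treated controls.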

Measured: growth inhibition

CN(C)OC(=O)Nc1cccc([N+](=O)[O-])c1
inactive: [1] 19.1% | [2] 13.3% | [3] 14.1% | [4] -82.8% | [5] 4.8% | [6] -2.6%

O=C(O)CCC(CCC(=O)O)(C(=O)O)c1ccccc1
inactive: [1] -20.1% | [2] -6.5% | [3] -8.75% | [4] -42.1% | [5] -1.65% | [6] -7.8%

CC(C)(C)OC(=O)NC(CSSCC(NC(=O)OC(C)(C)C)C(=O)O)C(=O)O (stereo unspecified)
inactive: [1] -7.05% | [2] -10.2% | [3] -10.7% | [4] -3.45% | [5] -5.7% | [6] -6.4%

Nc1cccc(N)n1
inactive: [1] 7.65% | [2] -12.2% | [3] -15.8% | [4] 5.7% | [5] -0.7% | [6] -14.6%

O=S1CCS(=O)CCS(=O)CC1 (stereo unspecified)
inactive: [1] -17.1% | [2] -2.3% | [3] -0.6% | [4] -18.6% | [5] -0.4% | [6] -9.7%

Cc1ccc(C(=O)/C=C(\C(=O)c2ccccc2)c2ccccc2)cc1C
inactive: [1] 12.5% | [2] 14.8% | [3] 1.85% | [4] 11.7% | [5] 11.3% | [6] 9.65%

CCOC(=O)CNc1nnnn1C1OC(CO)C(O)C1O (stereo unspecified)
inactive: [1] -2.05% | [2] -13.1% | [3] -11.4% | [4] 11.7% | [5] -12% | [6] -19.6%

c1ccc(-c2nc3ccccc3nc2-c2ccc(-c3nc4ccccc4nc3-c3ccccc3)cc2)cc1
inactive: [1] 8.2% | [2] -0.6% | [3] -9% | [4] 4.6% | [5] 1.85% | [6] -18.8%

O=C(O)/C=C\C(=O)Nc1ccc(N=Nc2ccccc2)cc1
inactive: [1] -34.6% | [2] -39.9% | [3] -7.95% | [4] -3.65% | [5] -18.8% | [6] -2.9%

CON[N+]([O-])=NC(C)C
inactive: [1] 27.6% | [2] 6.3% | [3] 21.6% | [4] 11.5% | [5] 17% | [6] 21.8%

O=C(CCc1cc(O)cc(O)c1)NCCc1cc(OCc2ccccc2)cc(OCc2ccccc2)c1
inactive: [1] 28.7% | [2] 24.7% | [3] 45% | [4] 33.2% | [5] 27.1% | [6] -42.6%

CCCCCCC(=O)/C=C/c1ccc(OCc2ccccc2)c(OCc2ccccc2)c1
inactive: [1] 33.9% | [2] -2.6% | [3] 18.5% | [4] 23.9% | [5] -2.15% | [6] 16.1%

Cc1ccc(-n2cnc3sc4c(c3c2=O)CCCC4)cc1
inactive: [1] -12.2% | [2] -10.7% | [3] 0.7% | [4] -9.7% | [5] -7.65% | [6] -16.5%

COc1ccc(/C(N=Nc2ccccc2)=N/N=C(N)N)cc1
inactive: [1] 24.3% | [2] 6.35% | [3] 12.1% | [4] -2.6% | [5] 36.9% | [6] 8.2%

CC(=O)c1c(C)cc2cccc(OC3OC(CO)C(O)C(O)C3O)c2c1O (stereo unspecified) (tested in a mixture with another compound)
inactive: [1] 9.1% | [2] 8.2% | [3] -18.6% | [4] 0% | [5] -7.25% | [6] -56.3%

Cc1cc2nc(Oc3ccccc3)nc(=O)n2o1
inactive: [1] 2.3% | [2] 0.4% | [3] 6.7% | [4] -2.05% | [5] 11.8% | [6] -9.2%

N#Cc1nc(C2CCC2)oc1N
inactive: [1] 2.3% | [2] 5.85% | [3] -15.3% | [4] 18.6% | [5] 1.55% | [6] -41.5%

Cc1ccc(NC(=S)Nc2cccc(C(F)(F)F)c2)cc1C
inactive: [1] -11.9% | [2] -4.45% | [3] -5.75% | [4] 4.85% | [5] -7.3% | [6] 20.6%

CCC(=O)[C@H]1CC[C@H]2[C@@H]3CCC4=CC(=O)CC[C@]4(C)[C@H]3CC[C@]12C
inactive: [1] -7.6% | [2] 26.9% | [3] 32% | [4] 6.5% | [5] 37.5% | [6] 2.45%

N#CC(c1ccccc1)N(CCc1ccccc1)C(=O)c1ccccc1 (stereo unspecified)
inactive: [1] -3.7% | [2] 1.7% | [3] -23.4% | [4] -18.7% | [5] -27.8% | [6] -48.2%

CCOP(=O)(OCC)c1c(C(=O)OC)cc(=O)[nH]c1-c1ccc(C)cc1
inactive: [1] 44.9% | [2] 23.4% | [3] 40% | [4] 25.2% | [5] 53.7% | [6] 61.3%

CCCCCCCCCC1OCCC(C)O1 (stereo unspecified)
inactive: [1] 20.2% | [2] 9.95% | [3] -0.6% | [4] -20.9% | [5] 9.5% | [6] 21.2%

C/C(=N\N)c1cnc(N)nc1C
inactive: [1] -2.75% | [2] 5.4% | [3] 7.65% | [4] -6.3% | [5] -11.7% | [6] -12.8%

CC(N)(C(=O)O)c1ccccc1 (stereo unspecified)
inactive: [1] -2.45% | [2] -2.45% | [3] 18.6% | [4] -25.2% | [5] -13.9% | [6] -21.4%

CCOC(=O)c1cc2sc(NC(=O)c3ccco3)nc2o1
inactive: [1] 10.8% | [2] 12.2% | [3] 48.8% | [4] 4.3% | [5] 6.6% | [6] 27.6%

CCOC(=O)/C(=C/c1ccc(C(=O)OC)cc1)N(CC)CC
inactive: [1] -26.5% | [2] -20.5% | [3] -12.1% | [4] 12.2% | [5] -20.1% | [6] -25.8%

CC(=O)C1C(=O)C(=O)N(c2ccccc2C)C1=O (stereo unspecified)
inactive: [1] -25.6% | [2] -20.6% | [3] -13.8% | [4] 9.45% | [5] -24.9% | [6] -25.4%

Cc1ccc(NC(=O)c2ccc(Cl)cc2)cc1Cl
inactive: [1] 18.9% | [2] 1.35% | [3] 2.95% | [4] -9.65% | [5] 13.8% | [6] -2.3%

CN(C)N=Nc1c(Cl)cccc1Cl
inactive: [1] 3.35% | [2] 26.7% | [3] -6.6% | [4] -13% | [5] 2.35% | [6] 7.75%

CCOC(=O)/C(=C\c1cc(OC)ccc1OC)P(=O)(OCC)OCC
inactive: [1] 39.2% | [2] 25.9% | [3] 18.4% | [4] 21.9% | [5] 7.6% | [6] 16.8%

Cc1c([N+](=O)[O-])cc(C(C)(C)C)c(OC(=O)Nc2cccc(Cl)c2)c1[N+](=O)[O-]
active: [2] 74% | [3] 79.7% | [6] 72.3%
inactive: [1] 60.7% | [4] 23.1% | [5] 39.1%

CCC1CN2CCc3c([nH]c4ccccc34)[C@@](C(=O)OC)(c3cc4c(cc3OC)N(C)C3C(O)(C(=O)OC)C(C(=O)OC)C5(CC)C=CCN6CCC43C65)C[C@@H](C2)[C@@H]1C(C)(C)C (stereo partly specified)
inactive: [1] -6.3% | [2] -10% | [3] -9% | [4] -13.6% | [5] -36.3% | [6] -72.7%

CCOc1nc(N)nc(C)c1N=Nc1ccccc1OC
inactive: [1] 12.7% | [2] 9.05% | [3] 14.4% | [4] 35.9% | [5] 11.5% | [6] 13.5%

CC(=O)CCn1c(=S)sc2ccccc21
inactive: [1] -6.3% | [2] 30.2% | [3] 59.5% | [4] 12.2% | [5] 29.7% | [6] -28.6%

Clc1ccc(/C=C/c2nc3ccccc3s2)cc1Cl
inactive: [1] -13.8% | [2] -23.6% | [3] 3.1% | [4] 9.95% | [5] 27.2% | [6] -16.2%

CCOC(=O)C(Cl)(NC(=O)OCc1ccccc1)C(F)(F)F (stereo unspecified)
inactive: [1] -21.8% | [2] 0% | [3] 7.15% | [4] 22.5% | [5] 6.7% | [6] -56.1%

COC(=O)C(NC(=O)C(NC(=O)C(N)C(C)C)C(C)C)C(C)C (stereo not drawn) (H-Val-Val-Val-OMe; configuration not given here)
inactive: [1] 5.3% | [2] 20.6% | [3] 5.4% | [4] -11.7% | [5] -3.4% | [6] -9.5%

CCOc1c(C)cc(C(C)c2cc3c(cc2OC)OCO3)cc1C (stereo unspecified)
inactive: [1] 19.2% | [2] 26% | [3] 23.5% | [4] 17.4% | [5] 51.4% | [6] 25.1%

CCC(=O)CCc1ccc2ccccc2c1
inactive: [1] 22.2% | [2] 15.7% | [3] 10.9% | [4] -16.9% | [5] 23.5% | [6] 24.2%

Nc1nnc2nc(CC(=O)c3cccc([N+](=O)[O-])c3)c(CC(=O)c3cccc([N+](=O)[O-])c3)nn12
inactive: [1] 4.5% | [2] 4.2% | [3] 9.35% | [4] 18.2% | [5] 18.6% | [6] 14.8%

CC(=O)OC1CN(c2ccc(Br)cc2)CC(OC(C)=O)CN(c2ccc(Br)cc2)C1 (stereo unspecified)
inactive: [1] 6.25% | [2] 9.7% | [3] -13.8% | [4] -32.9% | [5] -5.55% | [6] -13.3%
